# Legend:
# [1] = target: T1, Muscle, skeletal receptor tyrosine-protein kinase (Homo sapiens) (UniProt O15146); conditions: at 1 µM;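 further: reported value is the mean percent inhibition of MuSK kinase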
# T1 sequence (whole entry): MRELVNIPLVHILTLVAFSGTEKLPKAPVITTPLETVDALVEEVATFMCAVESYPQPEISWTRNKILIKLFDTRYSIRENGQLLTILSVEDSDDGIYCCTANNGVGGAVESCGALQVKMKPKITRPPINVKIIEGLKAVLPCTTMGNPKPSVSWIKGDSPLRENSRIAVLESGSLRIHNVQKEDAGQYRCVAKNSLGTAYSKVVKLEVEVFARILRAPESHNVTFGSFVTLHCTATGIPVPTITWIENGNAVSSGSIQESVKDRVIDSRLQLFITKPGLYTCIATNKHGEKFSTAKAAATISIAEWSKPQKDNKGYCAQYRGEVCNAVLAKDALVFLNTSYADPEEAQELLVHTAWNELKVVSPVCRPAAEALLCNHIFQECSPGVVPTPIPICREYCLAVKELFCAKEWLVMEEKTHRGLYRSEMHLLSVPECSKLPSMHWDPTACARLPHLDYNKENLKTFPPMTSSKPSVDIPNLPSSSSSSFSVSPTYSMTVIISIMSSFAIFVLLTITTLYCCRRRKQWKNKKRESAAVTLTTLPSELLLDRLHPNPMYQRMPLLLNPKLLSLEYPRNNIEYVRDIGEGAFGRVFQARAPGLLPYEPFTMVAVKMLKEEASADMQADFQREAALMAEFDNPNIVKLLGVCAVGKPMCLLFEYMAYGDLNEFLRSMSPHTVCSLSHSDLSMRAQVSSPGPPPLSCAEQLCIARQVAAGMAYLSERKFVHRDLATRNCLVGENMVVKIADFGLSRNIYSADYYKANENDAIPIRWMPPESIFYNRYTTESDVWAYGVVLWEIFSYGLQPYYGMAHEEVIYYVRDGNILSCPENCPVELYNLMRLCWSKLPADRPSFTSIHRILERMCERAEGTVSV
# [2] = target: Platelet-derived growth factor receptor alpha (Homo sapiens) (UniProt P16234); conditions: at 0.1 µM
# [3] = target: Platelet-derived growth factor receptor alpha (Homo sapiens) (UniProt P16234); conditions: at 1 µM
# [4] = system: Platelet-derived growth factor receptor alpha (Homo sapiens), P16234 [D842V]; conditions: at 0.1 µM
# Platelet-derived growth factor receptor alpha (Homo sapiens), P16234 [D842V], sequence (P16234 whole entry D842V): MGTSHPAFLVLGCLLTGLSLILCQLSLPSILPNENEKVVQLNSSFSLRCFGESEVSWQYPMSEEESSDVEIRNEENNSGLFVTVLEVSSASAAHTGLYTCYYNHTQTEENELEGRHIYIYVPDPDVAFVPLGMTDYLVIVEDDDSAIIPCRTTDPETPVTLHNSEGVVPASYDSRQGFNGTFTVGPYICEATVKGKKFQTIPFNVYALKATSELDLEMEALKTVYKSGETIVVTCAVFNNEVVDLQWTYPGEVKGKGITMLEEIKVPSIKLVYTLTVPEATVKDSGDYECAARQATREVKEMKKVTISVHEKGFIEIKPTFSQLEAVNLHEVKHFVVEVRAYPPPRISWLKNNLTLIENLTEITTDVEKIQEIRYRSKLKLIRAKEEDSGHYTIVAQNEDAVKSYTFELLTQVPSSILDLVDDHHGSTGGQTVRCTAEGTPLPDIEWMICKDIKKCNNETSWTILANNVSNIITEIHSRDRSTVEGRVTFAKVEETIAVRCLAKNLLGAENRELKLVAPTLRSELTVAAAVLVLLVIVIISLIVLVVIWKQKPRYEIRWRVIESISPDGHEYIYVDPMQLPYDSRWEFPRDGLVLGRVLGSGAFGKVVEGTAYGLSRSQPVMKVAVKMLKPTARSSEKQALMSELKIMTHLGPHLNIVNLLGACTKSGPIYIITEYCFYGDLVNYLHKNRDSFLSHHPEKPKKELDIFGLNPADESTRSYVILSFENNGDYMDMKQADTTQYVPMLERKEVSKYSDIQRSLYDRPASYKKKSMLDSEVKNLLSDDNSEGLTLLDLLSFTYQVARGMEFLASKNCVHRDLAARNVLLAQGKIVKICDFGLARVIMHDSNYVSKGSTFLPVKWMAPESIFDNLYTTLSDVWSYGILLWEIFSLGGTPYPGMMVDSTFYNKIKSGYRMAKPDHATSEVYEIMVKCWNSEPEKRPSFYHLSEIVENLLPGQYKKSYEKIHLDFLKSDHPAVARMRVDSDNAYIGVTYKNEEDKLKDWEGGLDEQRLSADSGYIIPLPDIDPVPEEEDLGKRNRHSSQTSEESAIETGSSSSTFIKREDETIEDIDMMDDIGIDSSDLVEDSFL
# [5] = system: Platelet-derived growth factor receptor alpha (Homo sapiens), P16234 [D842V]; conditions: at 1 µM
# [6] = system: Platelet-derived growth factor receptor alpha (Homo sapiens), P16234 [T674I]; conditions: at 0.1 µM
# Platelet-derived growth factor receptor alpha (Homo sapiens), P16234 [T674I], sequence (P16234 whole entry T674I): as the sequence (P16234 whole entry D842V) above, with T674I, V842D counted along it
# [7] = system: Platelet-derived growth factor receptor alpha (Homo sapiens), P16234 [T674I]; conditions: at 1 µM
# [8] = system: Platelet-derived growth factor receptor alpha (Homo sapiens), P16234 [V561D]; conditions: at 0.1 µM
# [9] = system: Platelet-derived growth factor receptor alpha (Homo sapiens), P16234 [V561D]; conditions: at 1 µM
# [10] = target: Platelet-derived growth factor receptor beta (Homo sapiens) (UniProt P09619); conditions: at 0.1 µM
# [11] = target: Platelet-derived growth factor receptor beta (Homo sapiens) (UniProt P09619); conditions: at 1 µM
# [12] = target: Tyrosine-protein kinase FRK (Homo sapiens) (UniProt P42685); conditions: at 0.1 µM
# Tyrosine-protein kinase FRK (Homo sapiens), sequence (P42685 whole entry): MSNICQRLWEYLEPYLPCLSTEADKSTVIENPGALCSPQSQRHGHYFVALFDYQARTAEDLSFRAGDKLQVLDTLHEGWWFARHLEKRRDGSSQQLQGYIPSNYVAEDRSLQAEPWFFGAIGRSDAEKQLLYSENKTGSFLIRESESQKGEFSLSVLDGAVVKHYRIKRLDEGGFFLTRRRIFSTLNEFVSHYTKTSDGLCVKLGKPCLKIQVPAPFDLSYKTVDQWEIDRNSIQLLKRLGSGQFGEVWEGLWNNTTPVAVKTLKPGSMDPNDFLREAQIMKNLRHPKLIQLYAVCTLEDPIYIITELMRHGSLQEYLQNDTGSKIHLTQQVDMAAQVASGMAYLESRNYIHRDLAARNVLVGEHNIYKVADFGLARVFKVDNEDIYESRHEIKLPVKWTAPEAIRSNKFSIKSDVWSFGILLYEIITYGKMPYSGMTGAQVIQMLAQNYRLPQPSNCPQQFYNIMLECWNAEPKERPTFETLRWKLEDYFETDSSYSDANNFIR
# [13] = target: Tyrosine-protein kinase FRK (Homo sapiens) (UniProt P42685); conditions: at 1 µM
# [14] = target: Protein-tyrosine kinase 2-beta (Homo sapiens) (UniProt Q14289); conditions: at 0.1 µM
# Protein-tyrosine kinase 2-beta (Homo sapiens), sequence (Q14289 whole entry, looked up): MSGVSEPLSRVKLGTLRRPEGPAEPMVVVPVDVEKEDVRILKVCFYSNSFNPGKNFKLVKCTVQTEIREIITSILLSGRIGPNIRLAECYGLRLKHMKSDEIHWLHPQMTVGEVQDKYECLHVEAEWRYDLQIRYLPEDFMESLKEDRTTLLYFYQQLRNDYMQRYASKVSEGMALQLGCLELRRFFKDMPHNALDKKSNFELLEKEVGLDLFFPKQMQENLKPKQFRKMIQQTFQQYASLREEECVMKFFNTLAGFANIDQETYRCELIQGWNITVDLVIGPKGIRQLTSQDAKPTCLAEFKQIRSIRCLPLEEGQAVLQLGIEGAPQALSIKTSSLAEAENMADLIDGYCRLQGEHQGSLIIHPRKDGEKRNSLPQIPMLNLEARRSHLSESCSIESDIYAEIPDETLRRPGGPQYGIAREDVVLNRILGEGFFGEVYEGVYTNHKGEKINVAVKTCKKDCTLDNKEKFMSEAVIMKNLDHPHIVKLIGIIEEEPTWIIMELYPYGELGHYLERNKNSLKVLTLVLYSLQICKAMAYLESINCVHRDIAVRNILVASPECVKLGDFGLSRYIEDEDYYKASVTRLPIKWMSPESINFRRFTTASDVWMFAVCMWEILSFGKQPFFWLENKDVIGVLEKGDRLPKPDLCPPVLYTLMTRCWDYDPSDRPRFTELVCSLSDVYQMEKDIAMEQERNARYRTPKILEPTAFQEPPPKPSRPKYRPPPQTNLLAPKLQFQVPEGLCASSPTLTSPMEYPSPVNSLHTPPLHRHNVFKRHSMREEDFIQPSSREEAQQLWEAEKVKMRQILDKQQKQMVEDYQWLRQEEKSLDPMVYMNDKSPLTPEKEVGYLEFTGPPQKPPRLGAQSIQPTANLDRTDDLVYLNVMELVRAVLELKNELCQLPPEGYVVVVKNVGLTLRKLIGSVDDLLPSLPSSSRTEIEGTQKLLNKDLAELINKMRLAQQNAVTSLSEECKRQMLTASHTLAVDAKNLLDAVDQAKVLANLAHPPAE
# [15] = target: Protein-tyrosine kinase 2-beta (Homo sapiens) (UniProt Q14289); conditions: at 1 µM
# [16] = target: Proto-oncogene tyrosine-protein kinase receptor Ret (Homo sapiens) (UniProt P07949); conditions: at 0.1 µM
# [17] = target: Proto-oncogene tyrosine-protein kinase receptor Ret (Homo sapiens) (UniProt P07949); conditions: at 1 µM
# [18] = system: Proto-oncogene tyrosine-protein kinase receptor Ret (Homo sapiens), P07949 [V804L]; conditions: at 0.1 µM
# Proto-oncogene tyrosine-protein kinase receptor Ret (Homo sapiens), P07949 [V804L], sequence (P07949 whole entry V804L): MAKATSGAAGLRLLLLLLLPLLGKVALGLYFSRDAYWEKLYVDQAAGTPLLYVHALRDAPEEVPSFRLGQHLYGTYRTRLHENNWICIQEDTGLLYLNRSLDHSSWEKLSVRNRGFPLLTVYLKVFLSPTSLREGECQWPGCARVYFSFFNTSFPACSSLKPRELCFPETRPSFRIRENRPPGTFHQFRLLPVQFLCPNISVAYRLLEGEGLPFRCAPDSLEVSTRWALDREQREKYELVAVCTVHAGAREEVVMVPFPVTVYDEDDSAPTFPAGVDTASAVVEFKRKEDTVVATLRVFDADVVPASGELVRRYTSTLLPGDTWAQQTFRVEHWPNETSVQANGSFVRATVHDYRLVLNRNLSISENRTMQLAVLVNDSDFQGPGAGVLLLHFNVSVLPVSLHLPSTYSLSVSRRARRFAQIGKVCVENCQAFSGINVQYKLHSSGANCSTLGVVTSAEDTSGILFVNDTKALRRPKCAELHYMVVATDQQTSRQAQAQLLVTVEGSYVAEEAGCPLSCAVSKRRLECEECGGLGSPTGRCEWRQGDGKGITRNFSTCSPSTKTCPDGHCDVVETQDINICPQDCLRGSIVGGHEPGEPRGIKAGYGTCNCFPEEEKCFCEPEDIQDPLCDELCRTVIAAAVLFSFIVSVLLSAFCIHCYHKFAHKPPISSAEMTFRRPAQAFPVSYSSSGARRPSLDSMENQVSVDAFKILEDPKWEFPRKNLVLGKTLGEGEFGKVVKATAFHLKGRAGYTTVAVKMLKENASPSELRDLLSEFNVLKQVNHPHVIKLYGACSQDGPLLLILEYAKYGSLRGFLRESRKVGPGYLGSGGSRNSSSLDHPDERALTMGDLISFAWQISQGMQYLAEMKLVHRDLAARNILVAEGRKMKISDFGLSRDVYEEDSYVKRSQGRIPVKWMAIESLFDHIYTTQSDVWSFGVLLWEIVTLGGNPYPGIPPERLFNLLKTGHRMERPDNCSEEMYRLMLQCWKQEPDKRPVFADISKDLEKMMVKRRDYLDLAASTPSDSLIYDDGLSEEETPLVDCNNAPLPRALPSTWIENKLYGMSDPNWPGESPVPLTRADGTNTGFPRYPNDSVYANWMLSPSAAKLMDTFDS
# [19] = system: Proto-oncogene tyrosine-protein kinase receptor Ret (Homo sapiens), P07949 [V804L]; conditions: at 1 µM
# [20] = system: Proto-oncogene tyrosine-protein kinase receptor Ret (Homo sapiens), P07949 [Y791F]; conditions: at 0.1 µM
SMILES,inhibition [1] [%],inhibition [2] [%],inhibition [3] [%],inhibition [4] [%],inhibition [5] [%],inhibition [6] [%],inhibition [7] [%],inhibition [8] [%],inhibition [9] [%],inhibition [10] [%],inhibition [11] [%],inhibition [12] [%],inhibition [13] [%],inhibition [14] [%],inhibition [15] [%],inhibition [16] [%],inhibition [17] [%],inhibition [18] [%],inhibition [19] [%],inhibition [20] [%]
C[C@@H](Oc1cc(-n2cnc3ccc(OC[C@@H](O)CO)cc32)sc1C(N)=O)c1ccccc1Cl,51.4,13.8,62.4,4.15,40.5,0.37,51.2,7.79,50.1,7.9,54.6,0.8,2.17,-2.91,-1.09,0.87,7.49,2.02,5.35,-0.83
COc1cc(/C=N/Nc2ncnc3c2cnn3C(C)C)ccc1O,53.2,17.4,64.7,13.3,61.1,3.82,4.12,12.3,54.8,8.52,45.1,2.61,1.87,8.31,21.9,61.1,85.4,14.1,53.9,54
COC(=O)c1ccc2c(c1)C(=Cc1cc(Br)c(O)c(Br)c1)C(=O)N2,8.06,5.39,16.1,2.33,12.2,1.96,3.91,4.32,12.3,1.55,6.26,1.55,7.02,3.82,13.8,7.67,25.8,7.28,39.8,12.2
CCS(=O)(=O)c1ccc(OC)c(Nc2nccc(N(C)c3ccc4c(C)n[nH]c4c3)n2)c1,1.07,22.9,67.5,21.8,74.3,5.5,12.5,20.5,69.5,20.9,70.9,20.6,70.2,4,19,64.8,83.5,4.04,8.57,58.1
NS(=O)(=O)c1ccc(N/N=C2\C(=O)Nc3ccc(Cl)cc32)cc1,12.6,13.1,40.6,4.17,13.1,11.4,62.9,17.2,47,11.1,36.7,1.76,1.45,6.41,14,-0.09,14.5,8.27,41.6,2.06
Cc1ccc(C(=O)NC2CC2)cc1-c1ccc2[nH]ncc2c1,2.51,2.1,13.4,1.95,4.58,1.44,2.76,3.49,13.8,1.82,6.94,-2.56,-4.36,-4.62,-8.03,-2.17,-0.48,-1.65,0.72,-3.09
ON=C1CCc2cc(-c3nc(C4CCNCC4)[nH]c3-c3ccncc3)ccc21,1.9,2.97,10.5,2.44,6.66,1,0.52,1.54,6.14,4.22,23.3,2.38,-1.06,1.86,1.17,1.22,7.25,6.18,-3.85,1.94
Oc1cccc(-c2nc(-c3ccccc3)[nH]c2-c2ccncc2)c1,8.69,8.99,18.5,4,13.2,5.63,5.18,2.42,9.69,5.66,17.1,2.98,16.5,7.31,14.2,27.4,72.8,4.04,7.21,30
CN(C)C(=O)O[C@@H]1CN[C@@H](C#Cc2cc3ncnc(Nc4ccc(OCc5cccc(F)c5)c(Cl)c4)c3s2)C1,1.14,3.88,7.94,0.63,1.66,1,0.01,0.98,5.29,5.61,9.98,0.71,2.18,-3.27,3.14,3.72,4.94,0.31,-0.74,3.85
Nc1nccc(C#Cc2cncnc2Nc2ccc(OCc3cccc(F)c3)c(Cl)c2)n1,5.94,15.4,15.5,4.4,4.87,5.45,7.68,4.25,4.88,7.6,11.6,2.59,0.85,8.24,14.2,1.17,5.76,10.1,15,4.88
Cc1ccc(Nc2ccnc(Nc3cccc(C(N)=O)c3)n2)cc1O,26.7,48.1,82.3,48.4,88.5,6.94,26.3,46.3,87.2,54.7,79.7,48.6,87.6,9.71,47.8,73.5,85.7,11.7,49.7,74.6
COc1cc2ncnc(Nc3ccc(C)c(O)c3)c2cc1OC,7.42,85.7,93.9,94.2,98,6.7,16.9,89.4,97.8,33.2,76.6,7.74,19.9,12.5,18.9,83.6,89.4,3.3,11.3,76.8
C[C@@H](Oc1cc(-n2cnc3ccc(OCC4CCN(C)CC4)cc32)sc1C(N)=O)c1ccccc1C(F)(F)F,76,25.1,69.4,18.1,65.6,4.88,46,17.7,66.2,56.3,81.5,-0.4,0.5,-2.32,6.22,2.63,11.6,2.09,18.5,1.2
Cc1ccc(O)cc1Nc1ccnc2ccc(S(C)(=O)=O)cc12,5.56,72.2,85,88.8,97.1,7.4,14.8,84.7,95,63.8,84.2,89,95.7,15.7,41.3,81.8,88.4,7.62,26.6,81.3
Cc1ccc2c(-c3ccnc(Nc4cccc(C(F)(F)F)c4)n3)c(-c3ccccc3)nn2n1,5.46,13.9,61,10.5,38.4,3.21,9.14,14.2,52,35.4,85.2,5,30.1,16.5,59.5,15.4,51,2.52,3.3,6.2
NC(=O)c1cccc(Nc2nccc(Nc3cccc(F)c3)n2)c1,7.74,7.13,43.4,1.84,33.6,0.83,5.92,6.64,46,11.5,54.2,1.18,11.8,1.12,25.4,-0.62,26.8,1.12,13.8,3.72
Cc1cc(O)cc(C)c1/C=C/c1cncc(C(=O)N(C)C)c1,8.5,11.8,13.3,3.51,3.16,8.15,1.18,1.47,5.39,5.76,10,-0.14,1.73,5.04,3.05,8.48,11.8,6.64,9.06,8.23
COc1cccc(-n2ncc3c(N/N=C/c4ccc(S(C)(=O)=O)cc4)ncnc32)c1,23.3,43.7,77.8,51.8,89,21,80.5,44.1,86.2,52.4,78.1,0.47,3.05,3.04,5.9,11.4,30.7,4.8,8.24,14.1
COc1cccc(-n2nc(C)c3c(N/N=C(\C)c4ccncc4)ncnc32)c1,0.36,1.29,7.93,-0.18,1.8,1.42,4.43,0.1,0.01,3.11,5.79,0.1,-0.17,1.44,8.6,-0.76,0.88,1.04,1.23,2.73
O=C1Nc2ccccc2/C1=C/Nc1ccc2[nH]c(=O)[nH]c2c1,29.5,26.1,65.3,18,69.2,18.2,80.1,26.1,69.8,19.7,56.7,6.33,8.07,20.6,46.4,23.7,61.3,32.4,75.4,25.8
OCc1ccc(-c2nc(-c3ccccn3)c(-c3ccc4c(c3)OCO4)[nH]2)cc1,3.91,9.57,12.2,4.62,6.61,6.55,6.47,3.57,7.37,4.87,11,2.25,2.05,12,13.1,4.72,4.99,4.41,1.05,12.3
Cc1ccc2c(-c3ccnc(Nc4ccc5c(c4)OCCO5)n3)c(-c3ccc(C(F)(F)F)cc3)nn2n1,-5.36,3.02,9.11,2.16,3.64,2.93,2.96,1.97,4.53,2.08,4.63,-1.35,-0.65,-0.75,2.42,-1.02,3.09,0.74,1.64,1.62
NS(=O)(=O)c1ccc(NC=C2C(=O)Nc3ccc4ncsc4c32)cc1,73,69.8,91.4,75.9,95,29.3,90,68,94.9,73.2,89.8,4.28,4.47,21.8,66.8,47.7,79.9,59,78.3,46.1
COc1cc2ncn(-c3cc(OCc4ccccc4S(C)(=O)=O)c(C#N)s3)c2cc1OC,50.6,59.9,81.6,47.5,88,7.95,36.1,47.3,87.8,45.3,78.1,3.38,4.36,12,25.6,18.2,63.7,11.3,53.6,23.2
CN(c1ccc(NC(=O)Nc2ccc(OC(F)(F)F)cc2)cc1)c1ccnc(Nc2cccc(S(N)(=O)=O)c2)n1,58.5,76.3,86.7,9.66,46.4,46.9,87.1,87.2,96.8,67.5,82.1,5.62,40.9,5.52,59,79.8,72,53.8,86.4,67.4
c1ccc(Nc2ncc(-c3ccccc3)o2)cc1,4.33,9.48,30.3,3.2,7.2,6.18,36.6,20,45.7,10.8,36,3.95,4.95,10.4,14.3,6.9,9.61,2.13,6.39,5.1

# Source: ChEMBL document CHEMBL1961873, “Compounds: GSK PKIS; Assays: Nanosyn kinase panel” (2012)
